Shown are actives, neighbours in structure and some others; about 4% of the full set was active somewhere.
TROY signal inh = inhibitors of TROY-driven NF-kB signaling, primary screen, Q293 LMP1-TROYcd cells, NF-kB luciferase, uHTS; Q293 LMP1-TROYcd NF-kB luciferase reporter, 4 h; inhibition, % at 10 µM; hit rate 0.98% among 360,000;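 active means compounds whose plate-normalised and pattern-corrected inhibition of the luciferase reporter signal at the single screening dose is 50% or more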
CF NFkB inh = inhibitors of PAF-induced NF-kB signaling, primary screen, cell-based, GFP fluorescence, uHTS; KKLEB NF-kB-GFP reporter, GFP fluorescence overnight; inhibition, % at 5 µM; hit rate 0.86% among 360,000; AID 588850, 2011;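 active means at least 50% inhibition at 5 µM, scaled per plate between neutral and stimulator controls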;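 further: PAF is a Pseudomonas aeruginosa culture filtrate used as stimulus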
KKLEB tox = cytotoxicity in KKLEB CF airway cells, primary screen, cytotoxicity control for CF NF-kB inhibitor project, cell-based, uHTS, fluorescence assay plates; KKLEB CF airway cells viability, ATPlite luminescence, overnight; hits give low values; cells stimulated with P. aeruginosa culture filtrate; activity change (cytotoxicity), % at 5 µM; hit rate 0.36% among 360,000; AID 602141, 2011;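 active means corrected activity change at or below -50% at 5 µM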
HIF-2a inh = HIF-2a reporter inhibitors, primary screen, luminescence, 786-0 RCC cells. inhibition, % at 18.8 µM. hit rate 0.72% among 360,000. AID 624352, 2012. 786-0 RCC cells HIF-2a reporter, luciferase luminescence, overnight;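 active means inhibition of the luminescence signal of 40% or more relative to plate controls, in a single-dose primary screen at 18.75 µM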
Peg3 promoter = Peg3 promoter-driven luciferase inhibitors, primary screen, cell-based, HeLa, luciferase luminescence | hit rate 1.7% among 360,000 | AID 588405, 2011 | HeLa PEG-Prom luciferase reporter, overnight | inhibition, % at 20 µM;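 active means inhibition of at least 50% at 20 µM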
TWEAK Fn14 block = inhibitors of TWEAK-Fn14 signaling, primary screen, luciferase reporter cells, uHTS. TWEAK-stimulated Fn14 reporter cells, luciferase luminescence, 8 h. inhibition, % at 10 µM. hit rate 2% among 360,000; in the data active means inhibition above about 50%
Hits are given with their value; i = inactive; nt = no result shown; ! = not confirmed by another sample.

SMILES | TROY signal inh | CF NFkB inh | KKLEB tox | HIF-2a inh | Peg3 promoter | TWEAK Fn14 block
COc1ccc2c(c1OC)C(=O)N1c3ccccc3SC21 (configuration not stated) | i | i | i | i | i | i
CCOC(=O)C1=C(Cc2ccc(Cl)cc2)C(=O)c2ccccc2C1=O | i | i | i | i | 50 | i
O=[N+]([O-])c1ccc(OCc2cnc(Cl)s2)c([N+](=O)[O-])c1 | i | i | i | i | i | i
CN(Cc1cccc2cnccc12)C(=O)c1cc(COc2ccc(F)cc2F)on1 | i | i | i | i | i | i
CCn1cc(C(=O)N[C@@H](CCSC)C(=O)NCCO)c(=O)c2cc3c(cc21)OCO3 | i | i | i | i | i | i
Cc1nc2ccccc2c(=O)n1NC(=O)C1CC1 | i | i | i | i | i | i
COc1ccc(C(=O)Nc2ccccc2C(=O)Nc2ccc(C(=O)O)cc2)cc1 | i | i | i | i | i | 81
O=C(Nc1ccc(N2CCN(C(=O)c3ccco3)CC2)c(Cl)c1)c1cccs1 | i | i | i | i | i | 108
O=C(NC1CCCCC1)C(c1ccncc1)N(Cc1ccc(F)cc1)C(=O)c1ccccn1 (configuration not stated) | i | i | i | i | i | i
COC(=O)c1ccccc1NC1=C/C(=N\S(=O)(=O)c2ccc(C(=O)O)cc2)c2ccccc2C1=O | i | 97 | -62 | i | 105 | 94
Cc1ccc(S(=O)(=O)/N=C2/C=C(Sc3ncn[nH]3)C(=O)c3ccccc32)cc1 | i | 100 | -58 | 98 | 106 | 95
COc1cccc2cc(C(=O)Nc3cccc(C)n3)c(=O)oc12 | i | i | i | i | i | 57
Cc1noc(NS(=O)(=O)c2ccc(N/C=C/C(=O)c3ccc(F)cc3)cc2)c1C | i | i | i | i | i | 57
COc1cc2ccccc2cc1C(=O)N(CCN(C)C)c1nc2ccc(C)cc2s1 | i | i | i | i | i | i
O=C(Nc1ccc(N2CCOCC2)cc1)c1ccc2nc(-c3ccco3)c(-c3ccco3)nc2c1 | i | i | i | i | i | i
COCC(C)n1c(C)cc(C(=O)COC(=O)c2c(NC(C)=O)sc(C)c2C)c1C (configuration not stated) | 65 | i | i | i | i | i
CC(C)C(=O)Nc1nnc(Cc2ccccc2)s1 | i | i | i | i | i | i
Nc1ccc2oc(-c3ccccn3)nc2c1 | i | i | i | i | i | i
COc1ccc(/C=C2\SC(=S)N(CC(=O)OCC(=O)Nc3ccc([N+](=O)[O-])cc3OC)C2=O)cc1 | i | i | i | i | i | i
Cn1c(SCc2ccccc2)nccc1=O | i | i | i | i | i | i
COc1ccc2c(c1)[nH]c1c(N3CCN(Cc4ccc5c(c4)OCO5)CC3)ncnc12 | 65.9 | i | i | i | i | 100.0
CCN1/C(=C/C=C/c2oc3ccc(-c4ccccc4)cc3[n+]2CC)Oc2ccc(-c3ccccc3)cc21 | i | i | i | 86 | 84 | 56
CCC1CCCCN1C(=O)CCn1ccnc1 (configuration not stated) | i | i | i | i | i | i
CCN=C1NN=C(c2cc(C)n(CCc3ccccc3)c2C)CS1 | i | i | i | i | i | i
COc1ccc(NC(=O)c2c(C)noc2C(C)C)cc1S(=O)(=O)N1CCCCC1 | i | i | i | i | i | i
SMILES | TROY signal inh | CF NFkB inh | KKLEB tox | HIF-2a inh | Peg3 promoter | TWEAK Fn14 block
O=Nc1c(O)[nH]c2ccc(Cl)c(Cl)c12 | i | i | i | i | 57 | i
CCn1nccc1C(=O)Nc1ccc(Cl)cc1Cl | i | i | i | i | i | 55.2
CC1=NN(c2ccc(C(=O)O)cc2)C(=O)/C1=C/c1ccc(-c2ccccc2F)o1 | i | i | i | i | i | i
COc1ccc(/C=C2\CCC/C(=C\c3ccc(OC)c(OC)c3OC)C2=O)c(OC)c1OC | i | i | i | i | i | i
Cc1cccc(N2CN=C3SCC(=O)N3C2)c1 | i | i | i | i | i | i
O=C(/C=C/c1ccccc1[N+](=O)[O-])c1ccc(F)cc1 | i | i | i | i | 106.8 | i
COc1ccccc1NC(=O)c1cc2cc(Br)ccc2cc1O | i | i | i | i | i | 67
COc1cc2oc(=O)cc(CN3CCCCCCC3)c2cc1Cl | i | i | i | i | i | i
CCCN1CC23C=CC(O2)C(C(=O)O)C3C1=O (configuration not stated) | i | i | i | i | i | i
COC(=O)[C@@]12CCCCN1[C@H](c1ccc(-c3ccc4c(c3)OCO4)c(OC)c1)[C@@H]1C(=O)N(C)C(=O)[C@@H]12 | i | i | i | i | i | i
Cc1ccc(S(=O)(=O)Nc2cc(=O)[nH]c(SCc3ccccc3Cl)n2)cc1 | i | i | i | i | i | i
CCCC(=O)N1CCC1(C)C(=O)Nc1cc(C)ccc1C (configuration not stated) | i | i | i | i | i | i
COc1ccccc1N1CCN(C(=O)C2CCN(S(=O)(=O)c3ccccc3)CC2)CC1 | i | i | i | i | i | i
CCOC(=O)CSC1=NC(=O)/C(=C/c2ccc(OC)cc2)S1 | i | i | i | 74 | 102 | i
COP(=O)(CN(Cc1ccccc1)C(=S)Nc1c(C)cccc1C)OC | i | i | i | i | i | i
CCOC(=O)c1sc(NC(=O)CCN2CCN(C)CC2)c(C(=O)OCC)c1C | i | i | i | i | 84 | i
CC[C@@]1(c2ccccc2OC)ON(c2ccccc2C(F)(F)F)C1=O | i | 59.1 | i | i | 80.7 | i
COCCNc1nc2cc(-c3cccc(C(F)(F)F)c3)sc2c(=O)n1C | i | i | i | i | i | i
CC1=C(SCc2ccccc2)C(=O)c2ccccc2C1=O | i | 89 | i | i | 85 | 88
Cc1cccc(-n2c(C)nc3cc(C(=O)NCc4ccc5c(c4)OCO5)ccc32)c1 | i | i | i | i | i | i
COc1cccc(COC(=O)c2cc(S(=O)(=O)N3CCOCC3)ccc2Cl)c1OC | i | i | i | i | i | 84.8
Cc1cc(C)nc(Sc2ccc([N+](=O)[O-])cc2[N+](=O)[O-])n1 | i | i | i | i | i | 58
CC(=O)O[C@]1(C(C)=O)CC[C@H]2[C@@H]3C[C@H](C)C4=CC(=O)CC[C@]4(C)[C@H]3CC[C@@]21C | i | 53 | i | i | i | i
CN1CCN(c2ccc(S(=O)(=O)N3CCCCC3)cc2NC(=O)/C=C/c2ccc(Cl)c([N+](=O)[O-])c2)CC1 | i | i | i | i | 104 | i
O=C(C[C@@H]1C/C=C\C[C@@H](Cc2ccc(F)cc2)C(=O)OCCNC1=O)NCCO | i | i | i | i | i | i
